In PubChem BioAssay (NCATS) one finds activation, Potency and activity change, negative = inhibition data, which are given here for 24 molecules.

Results filed as inconclusive are left out. Values without a mark were called inactive. The source made the active and inactive calls. Calls follow the shape of the dose curve; as a rule, active = well fitted curve in the direction sought with a large enough effect; inconclusive = small, poorly fitted or top-dose-only effect, or another doubt; inactive = no such curve, though single readings can be large; an effect the other way counts as inactive or inconclusive.

Experiment [1] deals with Cellular tumor antigen p53 (Homo sapiens) (UniProt P04637). The experiment is described as follows: Primary qHTS for small molecule compounds that upregulate eGFP-tagged delta133p53alpha (in N-terminal) cells. (AID 2060322). Also: nearly all actives have a fitted effect of over 75% in size. Also: potency is read from the fitted curve at half-maximal effect.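 As to activation: series mostly up to about 56 µM; 0% = DMSO vehicle and 100% = reference activator.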 The note with it: NCI-H358 eGFP-delta133p53alpha fluorescence, 24 h; activation: active compounds read high. An outline of the steps: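 NCI-H358 cells pre-induced 24 h with 10 ng/ml doxycycline to express N-terminal eGFP-delta133p53alpha, then dosed 24 h at 37C without doxycycline; fixed, Hoechst-stained, GFP intensity by laser scanning cytometry, normalized to DMSO (0%) and 57.5 uM 5-azacytidine (100%).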
Sequence of Cellular tumor antigen p53 (Homo sapiens) (P04637 whole entry, looked up): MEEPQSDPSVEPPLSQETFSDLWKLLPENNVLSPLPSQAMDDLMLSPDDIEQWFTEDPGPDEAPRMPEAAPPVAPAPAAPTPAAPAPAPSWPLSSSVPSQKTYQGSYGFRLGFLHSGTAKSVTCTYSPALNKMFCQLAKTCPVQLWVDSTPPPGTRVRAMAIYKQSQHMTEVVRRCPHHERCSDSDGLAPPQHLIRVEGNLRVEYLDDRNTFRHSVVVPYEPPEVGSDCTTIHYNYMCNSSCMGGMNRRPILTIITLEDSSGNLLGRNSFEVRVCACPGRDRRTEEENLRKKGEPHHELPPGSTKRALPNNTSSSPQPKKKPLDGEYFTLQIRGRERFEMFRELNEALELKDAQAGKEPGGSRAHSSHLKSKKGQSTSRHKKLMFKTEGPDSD

For experiment [2], the target named is Aldehyde dehydrogenase, mitochondrial (Homo sapiens) (UniProt P05091). The experiment is described as follows: qHTS for Inhibitors of the Aldehyde Dehydrogenase Family (ALDH2) Primary screen (AID 2061308).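 Also: plate controls were vehicle for no effect and reference inhibitor for full effect; nearly all actives have a fitted effect of over 55% in size.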
The target in experiment [3] is Retinaldehyde dehydrogenase 3 (Homo sapiens) (UniProt P47895). The experiment is described as follows: qHTS for Inhibitors of the Aldehyde Dehydrogenase Family (ALDH1A3) Primary screen (AID 2061315).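 Also: plate controls were DMSO vehicle for no effect and reference inhibitor for full effect.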

Regarding `Cn1ncnc1[C@@H]1c2n[nH]c(=O)c3cc(F)cc(c23)N[C@H]1c1ccc(F)cc1`, the activation in experiment [1] was -7.14%. For the same molecule, the Potency entry in experiment [2] and in experiment [3] was “inactive” throughout.

With `C=Cc1ccc(O[C@@H]2O[C@H](CO[C@@H]3O[C@@H](C)[C@H](O)[C@@H](O)[C@H]3O)[C@@H](O)[C@H](O)[C@H]2O)cc1`, the activation in experiment [1] was 0.893%. In addition, the Potency result in experiment [2] and in experiment [3] was “inactive” throughout.

For `C=C1C(OC(C)=O)C(=O)C2C(C)(C)C(O)CCC2(C)C1CC(OC(C)=O)/C(C)=C/COC(C)=O` (configuration not stated), the activation in experiment [1] was -14.5%. For the same molecule, the Potency result in experiment [2] and in experiment [3] was “inactive” throughout.

Consider `O=C(O)Cc1ccccc1Oc1ccc(Cl)cc1Cl`, for which the activation in experiment [1] was -3.35%. Moreover, the Potency result in experiment [2] and in experiment [3] was “inactive” in each case.

For `C=C1C(=O)O[C@@H]2[C@H]3C(C)=CC(=O)C3=C(C)[C@@H](OC(=O)/C(C)=C\C)[C@H](O)[C@@H]12`, the Potency in experiment [1] was 16.6 µM (active). The Potency result in experiment [2] and in experiment [3] was “inactive” throughout.

In the case of `Nc1nc2c(nc(Br)n2[C@@H]2O[C@@H]3COP(=O)(O)O[C@H]3[C@H]2O)c(=O)[nH]1`, the activation in experiment [1] was -14.3%. Besides, the Potency entry in experiment [2] and in experiment [3] was “inactive” in each case.

Take `C=C1CCC2C(C)(C)C(O)CCC2(C)C1CCC(C)CCOC(=O)CCC(=O)O` (configuration not stated): the activation in experiment [1] is -3.82%. Further, the Potency entry in experiment [2] and in experiment [3] was “inactive” each time.

Consider `CC(=O)O[C@@H]1[C@H](O[C@@H]2O[C@H](CO)[C@@H](O)[C@H](O)[C@H]2O)[C@@H](O[C@@H]2O[C@@H](C)[C@H](O)[C@@H](O[C@@H]3O[C@H](CO)[C@@H](O)[C@H](O)[C@H]3O)[C@H]2O)[C@H](OC(=O)[C@]23CCC(C)(C)C[C@H]2C2=CCC4[C@@]5(C)C[C@H](O)[C@H](O[C@@H]6O[C@H](C(=O)O)[C@@H](O)[C@H](O)[C@H]6O)[C@@](C)(C(=O)O)C5CC[C@@]4(C)[C@]2(C)CC3)O[C@@H]1C` (some centres not stated), for which the activation in experiment [1] was 2.29%. The activity change, negative = inhibition in experiment [2] is 6.2% [at 11.2 µM]; in experiment [3], -6.53% [at 11.2 µM].

As for `OC[C@@]1(O)CO[C@H](OC[C@H]2O[C@@H](OCCc3ccccc3)[C@H](O)[C@@H](O)[C@@H]2O)[C@@H]1O`, the activation in experiment [1] is -10.7%. Besides, the Potency entry in experiment [2] and in experiment [3] was “inactive” each time.

As to `CC(C)(C)Oc1ccc(OCC2Cc3ccccc3CN2C(=O)c2cccc3ccccc23)cc1` (configuration not stated), the activation in experiment [1] was -10.5%. Besides, the Potency result in experiment [2] and in experiment [3] was “inactive” in each case.

For the molecule `COC(=O)C[C@H]1C(C)(C)[C@H](OC(=O)C(C)C)[C@@]2(O)C(=O)[C@]1(C)C1CC[C@]3(C)C(CC(=O)O[C@H]3c3ccoc3)[C@]13O[C@@H]32` (some centres not stated), the activation in experiment [1] is -17.6%. For the same molecule, the Potency result in experiment [2] and in experiment [3] was “inactive” each time.

Turning to `COc1ccc(/C=C/C(=O)O[C@H]2[C@H](O[C@H]3[C@@H]4C=CO[C@@H](O[C@@H]5O[C@H](CO)[C@@H](O)[C@H](O)[C@H]5O)[C@@H]4[C@@]4(CO)O[C@@H]34)O[C@@H](C)[C@H](O)[C@H]2OC(C)=O)cc1`, in experiment [1], the activation is -0.763%. Further, the Potency result in experiment [2] and in experiment [3] was “inactive” in each case.

Consider `C=C(C(=O)OC)C1C(O)CC2(C)C(=O)CCC(O)(CO)C2C1O` (configuration not stated), for which the activation in experiment [1] was -14.3%. In addition, the Potency result in experiment [2] and in experiment [3] was “inactive” each time.

With `CC(=O)/C=C/C1C(C)CC(O[C@@H]2O[C@H](CO)[C@@H](O)[C@H](O)[C@H]2O)CC1(C)C` (some centres not stated), in experiment [1], the activation was -0.893%. For the same molecule, the Potency result in experiment [2] and in experiment [3] was “inactive” in each case.

On to `C=C1/C(=C/C=C2\CCC[C@]3(C)[C@@H]([C@@H](C)OCCC(O)(CC)CC)CC[C@@H]23)C[C@@H](O)C[C@@H]1O`, for which the activation in experiment [1] is -5%. For the same molecule, the Potency entry in experiment [2] and in experiment [3] was “inactive” in each case.

With `COc1cc(C/C(=C/NC(C)=O)N(CC(=O)Cc2ccccc2)C(C)=O)cc2c1OCO2`, the activation in experiment [1] is -26%. Besides, the Potency entry in experiment [2] and in experiment [3] was “inactive” in each case.

Consider `Cc1cc2nc(NCCCO)n(CC(=O)c3cc(C(C)(C)C)c(O)c(C(C)(C)C)c3)c2cc1C`, for which the activation in experiment [1] is 5%. For the same molecule, the Potency result in experiment [2] and in experiment [3] was “inactive” throughout.

Take `CC1(O)CCCC2(C)C1CCC13CC(CO)C(CCC12)C3` (configuration not stated): in experiment [1], the activation is 0%. Besides, the Potency result in experiment [2] and in experiment [3] was “inactive” in each case.

In the case of `CC(CO)C1CCC2(C)CC3C(CO)CC(O)C3C(C)(O)C/C=C/12` (configuration not stated), the activation in experiment [1] was -8.04%. Moreover, the Potency result in experiment [2] and in experiment [3] was “inactive” throughout.

For `COc1c2c(c(CO)c3c1C(=O)OC3)OC1(C)CCC3(O)C(C)(C)OC(=O)CCC3(C)C1C2` (configuration not stated), the activation in experiment [1] was -16%. For the same molecule, the Potency result in experiment [2] and in experiment [3] was “inactive” in each case.

On to `OCc1ccc(O[C@@H]2O[C@H](CO)[C@@H](O)[C@H](O)[C@H]2O)cc1`, for which the activation in experiment [1] was 2.68%. Besides, the Potency entry in experiment [2] and in experiment [3] was “inactive” each time.

Regarding `CC(=O)O[C@H]1C[C@@]2(C)[C@@H](C[C@@H](O)[C@H]3[C@@]4(C)CC[C@@H](O)[C@@H](C)[C@@H]4CC[C@@]32C)/C1=C(\CCC=C(C)C)C(=O)O`, in experiment [1], the activation is 9%. Further, the Potency entry in experiment [2] and in experiment [3] was “inactive” each time.

As to `C=C[C@H]1[C@H](O[C@@H]2O[C@H](CO)[C@@H](O)[C@H](O)[C@H]2O)OC=C(C(=O)OC)[C@H]1CCO`, in experiment [1], the activation is -7.63%. Further, the Potency entry in experiment [2] and in experiment [3] was “inactive” throughout.

In the case of `COc1cc(O)cc(C)c1C(=O)O[C@H]1[C@@H](O)[C@@H](n2ccc(=O)[nH]c2=O)O[C@@H]1CO`, the activation in experiment [1] is -9.16%. Besides, the Potency result in experiment [2] and in experiment [3] was “inactive” each time.
